In all, about 5,500 compounds went through this assay and about 2,000 (36%) were called active. About 18% were inconclusive and are not listed. This is one part of the list. Values without a mark were called inactive. Cut-off read from the data, not from the text of the source: active = normalized growth mostly below about 0.91 (no sharp cut-off); inconclusive = no clear call, values can overlap the other calls; inactive = mostly above about 0.92.
Assay: chemical genetic growth profiling, strain panel (AID 1159580);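 note: tested at 20 µM; growth read once vehicle control cultures reached saturation at 30 °C; 1 = growth at the plate median or of vehicle wells; lower values mean less growth of the strain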
Details: S. cerevisiae deletion strains, growth OD
[1] = locus YDR150W, strain NUM1, hits give low values
[2] = locus YHR030C, strain SLT2, hits give low values
[3] = locus YJR075W, strain HOC1, hits give low values
[4] = locus YMR307W, strain GAS1, hits give low values
[5] = locus YNL322C, strain KRE1, hits give low values
[6] = locus YPL055C, strain LGE1, hits give low values
[7] = locus YPL241C, strain CIN2, hits give low values

CCOC(=O)c1ccc(NC(=O)CCC(=O)O)cc1
normalized growth (locus YAL013W, strain DEP1, hits give low values): 0.994
normalized growth (locus YBR229C, strain ROT2, hits give low values): 0.983
normalized growth (locus YDL101C, strain DUN1, hits give low values): 0.978
normalized growth [1]: 0.99
normalized growth (locus YEL061C, strain CIN8, hits give low values): 0.99
normalized growth (locus YGR078C, strain PAC10, hits give low values): 0.99
normalized growth [2]: 1.07
normalized growth (locus YHR087W, strain rtc3, hits give low values): 0.982
normalized growth (locus YJR043C, strain POL32, hits give low values): 1.01
normalized growth [3]: 1
normalized growth (locus YLR039C, strain RIC1, hits give low values): 1.06
normalized growth (locus YLR058C, strain SHM2 (second series), hits give low values): 0.987
normalized growth (locus YLR085C, strain ARP6, hits give low values): 1.02
normalized growth (locus YLR262C, strain YPT6, hits give low values): 1.05
normalized growth (locus YML094W, strain GIM5, hits give low values): 1
normalized growth (locus YMR219W, strain ESC1, hits give low values): 0.991
normalized growth (locus YMR263W, strain SAP30, hits give low values): 0.981
normalized growth [4]: 1.01
normalized growth (locus YNL153C, strain GIM3, hits give low values): 1.01
normalized growth (locus YNL298W, strain CLA4 (second series), hits give low values): 1.01
normalized growth [5]: 0.989
normalized growth (locus YNR030W, strain Alg12, hits give low values): 1.02
normalized growth (locus YOL006C, strain TOP1, hits give low values): 1.04
normalized growth [6]: 1
normalized growth [7]: 1.01
normalized growth (locus YPR135W, strain CTF4, hits give low values): 1.13

O=C1N(c2ccccc2)c2ccccc2C1(Cc1ccncc1)Cc1ccncc1
normalized growth (locus YAL040C, strain CLN3, hits give low values): 1.01
normalized growth (locus YCL061C, strain MRC1 (second series), hits give low values): 1.01
normalized growth [1]: 1
normalized growth (locus YDR363W, strain ESC2, hits give low values): 1.03
normalized growth (locus YER002W, strain NOP16, hits give low values): 0.988
normalized growth [3]: 1.02
normalized growth [4]: 0.997
normalized growth (locus YNL175C, strain NOP13, hits give low values): 0.996
normalized growth (locus YNL197C, strain WHI3, hits give low values): 0.997
normalized growth (locus YNL224C, strain SQS1, hits give low values): 1
normalized growth [5]: 1.03
normalized growth (locus YOR083W, strain WHI5 (second series), hits give low values): 1.02
normalized growth [6]: 1.03
normalized growth [7]: 0.995

CC1(C)CC2C1CC[C@]1(C)CCC3C(C(=O)O)CC(=O)O[C@@]32C1 (stereo partly drawn)
normalized growth (locus YAL021C, strain ccr4, hits give low values): 1.07
normalized growth (locus YAL026C, strain drs2, hits give low values): 1.07
normalized growth (locus YAL030W, strain snc1, hits give low values): 1.04
normalized growth (locus YBL061C, strain skt5, hits give low values): 1.03
normalized growth (locus YBR009C, strain hhf1, hits give low values): 1.03
normalized growth (locus YBR023C, strain chs3, hits give low values): 1.02
normalized growth (locus YBR171W, strain sec66, hits give low values): 1.07
normalized growth (locus YBR231C, strain swc5, hits give low values): 1.06
normalized growth (locus YBR279W, strain paf1, hits give low values): 1.01
normalized growth (locus YCL011C, strain gbp2, hits give low values): 1.03
normalized growth (locus YCL016C, strain dcc1, hits give low values): 1.06
normalized growth (locus YCL061C, strain MRC1, hits give low values): 1.03
normalized growth (locus YCR088W, strain abp1, hits give low values): 1.03
normalized growth (locus YDL005C, strain med2, hits give low values): 1.04
normalized growth (locus YDL040C, strain nat1, hits give low values): 1.05
normalized growth (locus YDR001C, strain nth1, hits give low values): 1.04
normalized growth (locus YDR069C, strain doa4, hits give low values): 1.06
normalized growth (locus YDR137W, strain rgp1, hits give low values): 1.04
normalized growth (locus YDR159W, strain sac3, hits give low values): 1.05
normalized growth (locus YDR195W, strain ref2): 1.06
normalized growth (locus YDR297W, strain sur2, hits give low values): 1.05
normalized growth (locus YDR334W, strain swr1, hits give low values): 1.09
normalized growth (locus YDR335W, strain msn5, hits give low values): 1.15 [resistant] (active)
normalized growth (locus YDR392W, strain spt3, hits give low values): 1.14
normalized growth (locus YEL003W, strain gim4, hits give low values): 1.02
normalized growth (locus YEL037C, strain rad23, hits give low values): 1.06
normalized growth (locus YEL061C, strain CIN8 (second series), hits give low values): 1.04
normalized growth (locus YER015W, strain faa2, hits give low values): 1.02
normalized growth (locus YER016W, strain bim1, hits give low values): 1.04
normalized growth (locus YER111C, strain swi4, hits give low values): 1.01
normalized growth (locus YER155C, strain BEM2 (second series), hits give low values): 1.04
normalized growth (locus YFR010W, strain ubp6, hits give low values): 1.09
normalized growth (locus YGL167C, strain pmr1, hits give low values): 1.05
normalized growth (locus YGL173C, strain kem1, hits give low values): 1.03
normalized growth (locus YGL227W, strain vid30, hits give low values): 1.02
normalized growth (locus YGL240W, strain doc1, hits give low values): 1.06
normalized growth (locus YGL253W, strain hxk2, hits give low values): 1.06
normalized growth (locus YHR013C, strain ard1, hits give low values): 1.05
normalized growth (locus YHR027C, strain rpn1, hits give low values): 1.03
normalized growth [2]: 1
normalized growth (locus YHR079C, strain IRE1, hits give low values): 1
normalized growth (locus YHR142W, strain chs7, hits give low values): 1.05
normalized growth (locus YJL092W, strain hpr5, hits give low values): 1.07
normalized growth (locus YJL095W, strain BCK1 (second series), hits give low values): 1.04
normalized growth (locus YJL095W, strain BCK1, hits give low values): 0.99
normalized growth (locus YJL115W, strain asf1, hits give low values): 1.06
normalized growth (locus YJL129C, strain trk1, hits give low values): 1.09
normalized growth (locus YJL154C, strain vps35, hits give low values): 1.05
normalized growth (locus YJL164C, strain tpk1, hits give low values): 1.02
normalized growth (locus YJL166W, strain qcr8, hits give low values): 1.05
normalized growth (locus YJL187C, strain SWE1, hits give low values): 1.03
normalized growth (locus YJR066W, strain TOR1, hits give low values): 0.942
normalized growth (locus YKL160W, strain elf1, hits give low values): 1.05
normalized growth (locus YKR026C, strain gcn3, hits give low values): 1.02
normalized growth (locus YKR091W, strain srl3, hits give low values): 1.04
normalized growth (locus YLL001W, strain dnm1, hits give low values): 1.07
normalized growth (locus YLL026W, hits give low values): 1.01
normalized growth (locus YLL041C, strain sdh2, hits give low values): 1.01
normalized growth (locus YLR027C, strain aat2, hits give low values): 1.04
normalized growth (locus YLR113W, strain HOG1, hits give low values): 0.98
normalized growth (locus YLR221C, strain rsa3, hits give low values): 1.02
normalized growth (locus YLR258W, strain gsy2, hits give low values): 1.1 [resistant] (active)
normalized growth (locus YLR262C, strain YPT6 (second series), hits give low values): 1.07
normalized growth (locus YLR320W, strain mms22, hits give low values): 1.05
normalized growth (locus YLR342W, strain FKS1, hits give low values): 1.02
normalized growth (locus YLR357W, strain rsc2, hits give low values): 1.13
normalized growth (locus YLR370C, strain arc18, hits give low values): 1.03
normalized growth (locus YLR384C, strain iki3, hits give low values): 1.01
normalized growth (locus YML120C, strain ndi1, hits give low values): 1.04
normalized growth (locus YMR058W, strain fet3, hits give low values): 1.03
normalized growth (locus YMR125W, strain sto1, hits give low values): 1.06
normalized growth (locus YMR129W, hits give low values): 1.05
normalized growth (locus YMR205C, strain PFK2, hits give low values): 1.04
normalized growth (locus YMR231W, strain pep5, hits give low values): 1.03
normalized growth (locus YNL071W, strain lat1, hits give low values): 1.04
normalized growth (locus YNL183C, strain NPR1, hits give low values): 0.931
normalized growth (locus YNL209W, strain ssb2, hits give low values): 1.01
normalized growth (locus YNL322C, strain KRE1 (second series), hits give low values): 1.02
normalized growth (locus YNR049C, strain mso1, hits give low values): 1.05
normalized growth (locus YOR001W, strain rrp6, hits give low values): 1.06
normalized growth (locus YOR070C, strain gyp1, hits give low values): 1.14 [resistant] (active)
normalized growth (locus YOR080W, strain dia2, hits give low values): 1.1 [resistant] (active)
normalized growth (locus YOR083W, strain WHI5, hits give low values): 1.08
normalized growth (locus YOR106W, strain vam3, hits give low values): 1.05
normalized growth (locus YOR231W, strain MKK1, hits give low values): 0.985
normalized growth (locus YOR265W, strain rbl2, hits give low values): 1.05
normalized growth (locus YOR270C, strain vph1, hits give low values): 1.14
normalized growth (locus YOR290C, strain snf2, hits give low values): 1.18 [resistant] (active)
normalized growth (locus YPL051W, strain arl3, hits give low values): 1.03
normalized growth (locus YPL078C, strain atp4, hits give low values): 1.07
normalized growth (locus YPL106C, strain sse1, hits give low values): 1.11
normalized growth (locus YPL240C, strain hsp82, hits give low values): 1.02
normalized growth (locus YPL256C, strain CLN2, hits give low values): 0.967

— PubChem BioAssay AID1159580 (chemical genetic matrix, 2015)
